The results in this text go back to ChEMBL document CHEMBL1157539, “Thousands of chemical starting points for antimalarial lead identification” (Nature, 2010).

Holding throughout (format): functional
The subject of assay [1] is Plasmodium falciparum. Description: GSK_TCMDC: Inhibition of Plasmodium falciparum 3D7 in whole red blood cells, using parasite LDH activity as an index of growth. Test compounds present at 2uM.
The subject of assay [2] is Plasmodium falciparum. As to the kind of experiment: GSK_TCMDC: Inhibition of Plasmodium falciparum Dd2 in whole red blood cells, using parasite LDH activity as an index of growth. Test compounds present at 2uM.
The test system of the next assay is HepG2. Description: GSK_TCMDC: Percent inhibition of human HepG2 cell line. Test compounds present at 10uM.

The term Inhibition denotes the percentage by which the read-out fell short of the control. Lower therefore signals a response near the control. For the compound `C=CC[C@H](C[C@H](O)[C@H](Cc1ccccc1)NC(=O)c1ccc(-c2cccnn2)cc1)C(=O)NC1CCCCC1`, the Inhibition in the assay on Plasmodium falciparum [1] is recorded as 83%; with Plasmodium falciparum [2], 0%; in the assay on HepG2 it was 2%.
In the same order, the values of `CNC(=O)c1cc(S(=O)(=O)N2CCN(c3ccccn3)CC2)c(C)s1` are 91%, 52% and 0%.
In the same order, the values of `O=C(CSc1nccn1C1CCCCC1)Nc1cc(C(F)(F)F)ccc1Cl` are 96%, 95% and 2%.
In the same order, the values of `Cc1ccccc1C1CCN(C2CCC(NC(=O)/C=C/c3ccc(C#N)cc3)CC2)CC1` (stereo not given) are 87%, 13% and 39%.
`O=C(O)C(F)(F)F.c1cc(-c2ccc(CN3CCCCC3)cc2)cc(-c2nc3ccccc3[nH]2)c1`: the Inhibition in the assay on Plasmodium falciparum [1] is on record as 100%; in the assay on Plasmodium falciparum [2] it was 79%; in the assay on HepG2 it was 39%.
In the same order, the values of `CC1(C)CCC(C)(C)c2c1ccc(C1CCN(CCCCNC(=O)c3ccc(-c4ccc(Cl)cc4)cc3)CC1)c2O` are 100%, 72% and 100%.
Taken in the same sequence, the figures for `Cc1cc(NCCC(=O)Nc2ccccc2)nc(NCCOc2ccccc2)n1.O=C(O)C(F)(F)F` were 100%, 9% and 5%.
Turning to `Cc1cc(F)ccc1C1CCN(CCCCNC(=O)c2ccc(NC(=O)c3ccc(Cl)cc3)cc2)CC1`, the Inhibition with Plasmodium falciparum [1] is reported as 100%; with Plasmodium falciparum [2] it was 79%; with HepG2, 19%.
In the same order, the values of `CC(C)NCc1cccc(-c2ccc(NC(=O)c3ccc(F)cc3)cc2)c1.O=C(O)C(F)(F)F` are 92%, 3% and 7%.
Take `Cl.N#Cc1ccc2c(c1)CCN(CCC1CCC(NC(=O)c3cc4cccc(Cl)c4[nH]3)CC1)CC2` (stereo not given): the values for the Inhibition in the assay on Plasmodium falciparum [1], with Plasmodium falciparum [2] and with HepG2 were 99%, 78% and 34%, respectively.
